According to the supplement of paper PMC8285479:
Counter-ions that a name gives are not always drawn. ± gives the standard deviation of the averaged measurements. Whole data set: some 1,900 compounds, median “normalised cell viability (NPI; 0 = phenylarsine oxide control, 1 = DMSO control)” near 1, cut for the lowest 2% near 0.039. The entries come from a sample that favours the lowest values as a whole.

System: NCI-H1944
Assay: normalised cell viability (NPI; 0 = phenylarsine oxide control, 1 = DMSO control) (fraction of DMSO control); NCI-H1944 is a non-small cell lung cancer line; higher = more viable cells (less compound toxicity)
Conditions: 6 days
[1] = glucocorticoid arm: hydrocortisone 2.75 uM co-treatment, compound 1 µM
[2] = glucocorticoid arm: hydrocortisone 2.75 uM co-treatment, compound 5 µM
[3] = glucocorticoid arm: hydrocortisone 2.75 uM pre-treated 2 days and continued, compound 1 µM
[4] = glucocorticoid arm: hydrocortisone 2.75 uM pre-treated 2 days and continued, compound 5 µM
[5] = glucocorticoid arm: vehicle, compound 1 µM
[6] = glucocorticoid arm: vehicle, compound 5 µM
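Note: CTB read-out in 384-well plates, triplicate wells, NPI normalised per plate against 1 µM phenylarsine oxide (0) and 0.1% DMSO (1) controls.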

Compound	normalised cell viability [1]	normalised cell viability [2]	normalised cell viability [3]	normalised cell viability [4]	normalised cell viability [5]	normalised cell viability [6]
CN[C@@H]1C[C@H]2O[C@@](C)([C@@H]1OC)n1c3ccccc3c3c4c(c5c6ccccc6n2c5c31)C(=O)NC4 [Staurosporine]	0.0825 ± 0.0098	0.0186 ± 0.003	0.246 ± 0.01	0.0923 ± 0.017	0.0216 ± 0.0022	0.00445 ± 0.0013
C[C@@H](N)Cc1cnc[nH]1 [Histamine, R(-)-alpha-methyl-, dihydrochloride]	0.997 ± 0.0027	0.997 ± 0.011	1	0.994 ± 0.014	0.9917 ± 0.0045	0.9963 ± 0.0032
NC(CP(=O)(O)O)C(=O)O (racemic) [(±)-2-Amino-3-phosphonopropionic acid]	0.993 ± 0.0066	0.9903 ± 0.0093	1.005 ± 0.0087	1 ± 0.013	0.9877 ± 0.0049	0.998 ± 0.013
CCc1c(C(=O)OC)ncc2[nH]c3cc(OC)c(OC)cc3c12 [Methyl 6,7-dimethoxy-4-ethyl-beta-carboline-3-carboxylate]	1.01 ± 0.016	1.023 ± 0.0058	1.01 ± 0.01	1.03 ± 0.01	0.9997 ± 0.0091	1.003 ± 0.0058
COc1cc(CC(C)N)c(OC)cc1I (racemic) [(±)-DOI hydrochloride]	1.01 ± 0.01	0.983 ± 0.023	0.998 ± 0.013	1.02 ± 0.01	0.998 ± 0.0035	0.994 ± 0.004
Oc1ncc(N(CCCl)CCCl)c(O)n1 [Uracil mustard]	0.972 ± 0.007	1.06 ± 0.011	1.043 ± 0.0058	1.033 ± 0.0058	0.244 ± 0.021	1.01 ± 0.011
C[C@@]12C(=O)OC(=O)[C@]1(C)[C@H]1CC[C@@H]2O1 [Cantharidin]	0.9967 ± 0.0035	0.00641 ± 0.0033	1.05 ± 0.021	0.12 ± 0.057	0.9873 ± 0.0032	0.00459 ± 0.0027
CN(N=O)c1ccc(O)c(O)c1 [Me-3,4-dephostatin]	1.017 ± 0.0058	1.01 ± 0.017	1.007 ± 0.0058	1.05 ± 0.086	1.01 ± 0.011	1.02 ± 0.01
CCCN1CCC[C@@H](c2cccc(C#N)c2)C1 [S(-)-DS 121 hydrochloride]	1.017 ± 0.0058	0.972 ± 0.034	1.01 ± 0.01	0.985 ± 0.033	1.02	1.04 ± 0.047
NCc1cc(O)no1 [Muscimol hydrobromide]	1.006 ± 0.0069	0.993 ± 0.015	1.01 ± 0.013	0.992 ± 0.031	1.01	1.003 ± 0.0061
CCCN1CCC[C@@H]2Cc3n[nH]cc3C[C@H]21 [(-)-Quinpirole hydrochloride]	0.982 ± 0.006	0.992 ± 0.018	0.867 ± 0.22	1.01 ± 0.016	0.985 ± 0.0087	0.9927 ± 0.0045
CCCN1CCC[C@@H]2Cc3n[nH]cc3C[C@H]21 (racemic) [(±)-Quinpirole dihydrochloride]	1.013 ± 0.0058	1.01 ± 0.036	0.893 ± 0.19	1.03 ± 0.01	1.013 ± 0.0058	1.01 ± 0.011
CCN(CCCl)CCOC(C)=O [Acetylethylcholine mustard hydrochloride]	1.01 ± 0.015	1.02 ± 0.034	1.01 ± 0.013	1.11 ± 0.061	0.995 ± 0.0046	1.01 ± 0.015
N.N.[Cl][Pt][Cl] [Cisplatin]	–	–	1.01	–	–	–
Cn1c(CCCC(=O)O)nc2cc(N(CCCl)CCCl)ccc21 [bendamustine hydrochloride]	1.02 ± 0.011	0.348 ± 0.02	1.007 ± 0.0058	0.7867 ± 0.0031	0.9937 ± 0.006	0.0218 ± 0.0032
O=[N+]([O-])c1ccc(O[C@@H]2O[C@H](CO)[C@@H](O)[C@H](O)[C@H]2F)c([N+](=O)[O-])c1 [2,4-Dinitrophenyl 2-fluoro-2-deoxy-beta-D-glucopyranoside]	0.9917 ± 0.004	0.989 ± 0.02	0.991 ± 0.023	0.974 ± 0.03	0.9807 ± 0.0021	0.9817 ± 0.0064
Cc1o[nH]c(=O)c1CC(N)C(=O)O (racemic) [(±)-AMPA hydrobromide]	0.995 ± 0.016	0.983 ± 0.016	0.999 ± 0.0095	0.994 ± 0.025	0.982 ± 0.0027	0.98 ± 0.007
CC(N)c1cccc(Cl)c1Cl (racemic) [(±)-2,3-Dichloro-alpha-methylbenzylamine hydrochloride]	1.006 ± 0.0075	1.02 ± 0.011	1.003 ± 0.0064	1.013 ± 0.0058	0.9993 ± 0.0097	1.001 ± 0.0081
CCCCN1[C@@H]2CC[C@H]1CC(OC(c1ccc(F)cc1)c1ccc(F)cc1)C2 (some centres undefined) [JHW 007 hydrochloride]	0.969 ± 0.017	0.629 ± 0.055	0.987 ± 0.011	0.969 ± 0.011	0.993 ± 0.003	0.228 ± 0.12
CC(N)C(O)c1ccc(O)c(O)c1 (single isomer, unassigned; (-)) [(-)-alpha-Methylnorepinephrine]	1.01 ± 0.012	0.971 ± 0.044	0.995 ± 0.013	0.958 ± 0.034	0.9967 ± 0.0058	0.9977 ± 0.0032
C/C=C(/C)C(=O)O[C@H]1C(C)=C2[C@H]([C@@H]1OC(=O)CCCCCCC)[C@@](C)(OC(C)=O)C[C@H](OC(=O)CCC)[C@@]1(O)[C@H]2OC(=O)[C@@]1(C)O [Thapsigargin]	0.0778 ± 0.015	0.0411 ± 0.016	0.215 ± 0.062	0.101 ± 0.029	0.0393 ± 0.014	0.00585 ± 0.0031
Clc1ccc(N2CC3CCC(C2)N3)nn1	1.003 ± 0.0064	0.979 ± 0.012	0.9903 ± 0.0074	0.9827 ± 0.004	0.9863 ± 0.0075	0.9843 ± 0.0086
C[C@@H]1O[C@@H](O[C@H]2C[C@@H](O)[C@]3(CO)[C@H]4[C@H](O)C[C@]5(C)[C@@H](C6=CC(=O)OC6)CC[C@]5(O)[C@@H]4CC[C@]3(O)C2)[C@H](O)[C@H](O)[C@H]1O [Ouabain]	0.00947 ± 0.006	0.00628 ± 0.0019	0.0931 ± 0.013	0.07 ± 0.028	0.00711 ± 0.0021	0.00424 ± 0.002
C[C@@H]1O[C@@H](O[C@H]2C[C@@H](O)[C@]3(CO)[C@H]4[C@H](O)C[C@]5(C)[C@@H]([C@@H]6COC(=O)C6)CC[C@]5(O)[C@@H]4CC[C@]3(O)C2)[C@H](O)[C@H](O)[C@H]1O [Dihydroouabain]	1.027 ± 0.0058	0.0138 ± 0.013	1.01 ± 0.015	0.143 ± 0.081	0.98 ± 0.017	0.00677 ± 0.002
NC(CCP(=O)(O)O)C(=O)O (racemic) [(±)-2-Amino-4-phosphonobutyric acid]	0.9883 ± 0.0042	0.998 ± 0.0017	1.01 ± 0.014	1 ± 0.042	0.9923 ± 0.0071	0.9973 ± 0.0025
N[C@H](C(=O)O)c1cc(O)no1 (racemic) [(±)-Ibotenic acid]	1.002 ± 0.0072	1 ± 0.032	0.991 ± 0.024	1.04 ± 0.096	0.9837 ± 0.0055	0.987 ± 0.012
Oc1cc2c(cc1O)[C@H]1c3ccccc3CN[C@@H]1CC2 (racemic) [Dihydrexidine hydrochloride]	1.002 ± 0.0068	0.995 ± 0.005	1.002 ± 0.0076	0.994 ± 0.018	0.9917 ± 0.0059	0.9897 ± 0.0031
CS(=N)(=O)CC[C@H](N)C(=O)O (stereo partly drawn) [L-Methionine sulfoximine]	1.003 ± 0.0058	1.01 ± 0.024	0.998 ± 0.01	0.948 ± 0.093	0.9987 ± 0.0023	1 ± 0.013
NC(Cn1oc(=O)[nH]c1=O)C(=O)O (single isomer, unassigned; (+)) [(+)-Quisqualic acid]	1.01 ± 0.01	0.973 ± 0.028	1.01 ± 0.031	1.01 ± 0.021	1.01 ± 0.012	1.005 ± 0.0087
